# Reference: PubChem BioAssay (NCI)
# The panel holds about 83,000 compounds, 20% with a hit somewhere; the sample as a whole holds those more often.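 Growth was measured after 48 h exposure to one concentration of compound in 96-well plates. Values under 10 count as active.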 Values without a mark were called inactive. Calls of active or inactive are those of the source.
# Experiments:
# Assay in all cases: NCI-60 one-dose screen, 48 h (100 = growth as untreated, 0 = no growth, -100 = all killed)
# Conditions in all cases: 10 µM unless noted
# HCT-15 colon = system: HCT-15 colon
# HT29 colon = system: HT29 colon
# SNB-75 CNS = system: SNB-75 CNS
# SNB-19 CNS = system: SNB-19 CNS
# U251 CNS = system: U251 CNS
# PC-3 prostate = system: PC-3 prostate
# SK-MEL-5 melanoma = system: SK-MEL-5 melanoma
# UACC-62 melanoma = system: UACC-62 melanoma
# LOX IMVI melanoma = system: LOX IMVI melanoma
# SK-MEL-28 melanoma = system: SK-MEL-28 melanoma
# EKVX NSCLC = system: EKVX NSCLC
# SN12C renal = system: SN12C renal
# UO-31 renal = system: UO-31 renal
# TK-10 renal = system: TK-10 renal
# ACHN renal = system: ACHN renal
# CAKI-1 renal = system: CAKI-1 renal
# CCRF-CEM leukemia = system: CCRF-CEM leukemia
# MOLT-4 leukemia = system: MOLT-4 leukemia
# SK-MEL-2 melanoma = system: SK-MEL-2 melanoma
# A498 renal = system: A498 renal
SMILES,growth (HCT-15 colon),growth (HT29 colon),growth (SNB-75 CNS),growth (SNB-19 CNS),growth (U251 CNS),growth (PC-3 prostate),growth (SK-MEL-5 melanoma),growth (UACC-62 melanoma),growth (LOX IMVI melanoma),growth (SK-MEL-28 melanoma),growth (EKVX NSCLC),growth (SN12C renal),growth (UO-31 renal),growth (TK-10 renal),growth (ACHN renal),growth (CAKI-1 renal),growth (CCRF-CEM leukemia),growth (MOLT-4 leukemia),growth (SK-MEL-2 melanoma),growth (A498 renal)
CC(C)(C)CC(C)(C)n1nnnc1C(Nc1nccs1)c1cc2cccc3ccc4cccc1c4c32 (stereo not given),94.9%,104%,91.5%,89.9%,98.1%,96.9%,100%,68.4%,97%,101%,97.2%,99.4%,87.9%,108%,96.1%,75.9%,106%,121%,–,–
CN1CCN(c2nc(-c3csc(-c4ccccc4)n3)cc3ccccc23)CC1,-48.6% (active),-52% (active),70.5%,66.1%,36.7%,28.9%,58.7%,-38.4% (active),-80.7% (active),-25.2% (active),63.5%,50.2%,43.6%,73.3%,16.1%,21.2%,14.2%,4.08% (active),–,–
CCCC(=O)NC(c1cccnc1)c1cc(C(C)(C)C)c2cccnc2c1O (stereo not given),35.4%,34%,37.4%,31.6%,18.6%,44.1%,-15.4% (active),7.53% (active),20.3%,–,21.7%,29.5%,13.6%,42.3%,12.1%,16.2%,9.16% (active),14.2%,30.5%,13.6%
C=CCn1c(-c2nc3ccc(C(=C(C#N)C#N)c4ccccc4)cc3[nH]2)cc2cc(Br)ccc21,30.4%,64.4%,89.3%,70.8%,51.9%,31.5%,55.9%,39.5%,36.4%,–,42.9%,69%,51.9%,94%,55.6%,48.8%,50.5%,36.4%,96.7%,87.7%
CC1(COc2ccc3ncc(C#Cc4cncc(C(=O)Nc5cccc(C(F)(F)F)c5)c4)n3n2)COC1,86.1%,82.1%,63%,82.8%,91.3%,95.5%,79.4%,72.9%,65.6%,86.8%,101%,61.9%,58.2%,128%,72.4%,81.7%,88.4%,84.9%,–,–
CC(C)(C)n1nnnc1C(Nc1cccc2c1OCO2)c1cc2cccc3ccc4cccc1c4c32 (stereo not given),71%,81.2%,115%,83.5%,85.9%,59.4%,85%,65.3%,86.7%,94.4%,73.7%,90.5%,67.8%,116%,85.6%,64.5%,-12.9% (active),67.1%,–,–
C[C@@H]1C[C@H]2C(=O)O[C@@H](C)C(NC(=O)[C@H](Cc3cc(F)cc(F)c3)NC(=O)Nc3ccc(C4CC4)cc3F)C(=O)N3CCC[C@H]3C(=O)N3CCCC[C@H]3C(=O)N[C@@H](CO)C(=O)N2C1 (stereo not given in full),14.1%,25.4%,31.5%,27.9%,29.8%,11.5%,-15.9% (active),21.3%,30.4%,41.1%,30.2%,18.7%,25.8%,52.6%,28.6%,18.6%,31.2%,39.7%,–,–
NC(=O)c1c(NC(=O)c2ccc(F)cc2F)sc2c1CCC(=O)C2,11.8%,59.8%,66.8%,59.3%,32.4%,16.3%,64.6%,22.6%,22.6%,–,73.6%,72.9%,29.3%,61.9%,7.96% (active),33.9%,18.3%,40.6%,102%,100%
O=C(Cn1c(-c2ccccc2)nc2cc(Cl)c(Cl)cc21)N=Nc1c(O)[nH]c2ccc(Cl)cc12,68.7%,51.4%,101%,87.8%,93.8%,70.8%,79.5%,71.7%,72.2%,66.4%,75.5%,89.8%,73.7%,104%,74.3%,70.2%,-8.19% (active),72.3%,–,–
O=C(CCn1cc[n+](CC(=O)c2ccc(-c3ccccc3)cc2)c1)Nc1cccc2cccnc12,96.5%,70.7%,45.4%,61.4%,61.2%,55.9%,81.1%,58.8%,82.5%,67.3%,–,77.4%,88.1%,117%,104%,104%,78.4%,84.3%,–,98.8%
CCOC(=O)c1c(Nc2ccccc2)nn2c(-c3cccs3)ccnc12,53.8%,80.3%,88.8%,98.2%,88.6%,81%,70.9%,84.6%,73.7%,90.7%,88.8%,91%,82.6%,107%,88.3%,78.8%,58.8%,74.5%,–,–
CNC(=O)c1c(NC(=O)c2cccc(C(F)(F)F)c2F)sc2c1CCC(=O)C2,5.54% (active),9.35% (active),0.105% (active),16.5%,4.78% (active),14.9%,-83.7% (active),7.56% (active),16%,–,13.1%,10%,-29.2% (active),34.6%,4.75% (active),-30.6% (active),13.6%,7.37% (active),8.04% (active),-1.35% (active)
O=C(NNc1nc2cc(F)ccc2n2c(CO)ccc12)c1cnccn1,22.9%,22%,42.9%,21.8%,16.5%,23.6%,6.38% (active),-14.8% (active),1.5% (active),25.1%,4.53% (active),21.5%,8.71% (active),21%,10.2%,–,7.36% (active),2.51% (active),–,8.46% (active)
COc1ccc2c(c1)c(CC(=O)[Se]CC#N)c(C)n2C(=O)c1ccc(Cl)cc1,7.36% (active),-8.37% (active),73%,50.3%,19.7%,8.19% (active),-6.8% (active),55.2%,-35.8% (active),37.6%,-2.11% (active),74%,-3.23% (active),-5.49% (active),12%,–,8.66% (active),10.8%,–,-17.1% (active)
Nc1nc(-c2cccc([N+](=O)[O-])c2)c(N=Nc2ccc([N+](=O)[O-])cc2Cl)s1,3.38% (active),10.7%,-1.14% (active),17%,10.3%,5.14% (active),-76.6% (active),1.4% (active),14.1%,22.8%,6.7% (active),5.24% (active),10.5%,22.7%,7.06% (active),4.29% (active),13%,7.78% (active),–,–
COc1cc(OC)c(S(N)(=O)=O)cc1C(=O)/C=C/c1ccc(Cl)cc1,-41.6% (active),6.08% (active),27.1%,15.8%,3.73% (active),28.2%,5.34% (active),18.6%,-50.4% (active),30.5%,29.8%,16%,7.22% (active),-5.25% (active),11.6%,21.5%,1.6% (active),3.62% (active),–,–
O=C1CCC(N2C(=O)c3ccc(NS(=O)(=O)c4ccccc4OC(F)(F)F)cc3C2=O)C(=O)N1 (stereo not given),7.77% (active),78.4%,58%,39.6%,75.8%,46.4%,45.9%,93.3%,105%,66.8%,78.8%,47.8%,3.53% (active),63.4%,87.5%,–,13.2%,2.34% (active),–,28.5%
